# From the supplement of paper PMC9694430
# Columns and labels:
# Assay in all cases: thermal shift delta Tm vs DMSO control; higher = stronger stabilization (binding)
# Settings in all cases: 12.5 µM; protein concentration 2 µM
# LOC_OS01G01410-cb001 = test system: LOC_OS01G01410-cb001
# How it was run: (§1)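 Thermal shift values come from differential scanning fluorimetry on purified rice kinase domains made in E. coli, with melting temperatures obtained from Boltzmann fits. Samples of 19.5 μl held 2 μM kinase, 100 mM potassium phosphate pH 7.5, 150 mM NaCl, 10% glycerol, 5 × SYPRO Orange and compound in DMSO, and were heated from 25°C to 95°C at 0.05°C/s. Each shift is a triplicate mean relative to the DMSO-only protein sample.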
# LOC_OS01G02750-cb003 = test system: LOC_OS01G02750-cb003
# How it was run: as §1
# LOC_OS01G10900-cb004 = test system: LOC_OS01G10900-cb004
# How it was run: as §1
# LOC_OS01G13800-cb001 = test system: LOC_OS01G13800-cb001
# How it was run: as §1
# LOC_OS01G14860-cb001 = test system: LOC_OS01G14860-cb001
# How it was run: as §1
# LOC_OS01G21960-cb002 = test system: LOC_OS01G21960-cb002
# How it was run: as §1
# LOC_OS01G39600-cb002 = test system: LOC_OS01G39600-cb002
# How it was run: as §1
# LOC_OS01G48390-cb002 = test system: LOC_OS01G48390-cb002
# How it was run: as §1
# LOC_OS01G51400-cb002 = test system: LOC_OS01G51400-cb002
# How it was run: as §1
# LOC_OS01G57100-cb003 = test system: LOC_OS01G57100-cb003
# How it was run: as §1
# LOC_OS01G60330-cb001 = test system: LOC_OS01G60330-cb001
# How it was run: as §1
# LOC_OS01G60700-cb002 = test system: LOC_OS01G60700-cb002
# How it was run: as §1
# LOC_OS01G63280-cb003 = test system: LOC_OS01G63280-cb003
# How it was run: as §1
# LOC_OS01G67340-cb003 = test system: LOC_OS01G67340-cb003
# How it was run: as §1
# LOC_OS01G70970-cb002 = test system: LOC_OS01G70970-cb002
# How it was run: as §1
# LOC_OS02G07810-cb001 = test system: LOC_OS02G07810-cb001
# How it was run: as §1
# LOC_OS02G08530-cb003 = test system: LOC_OS02G08530-cb003
# How it was run: as §1
# LOC_OS02G14120-cb001 = test system: LOC_OS02G14120-cb001
# How it was run: as §1
# LOC_OS02G17970-cb001 = test system: LOC_OS02G17970-cb001
# How it was run: as §1
# LOC_OS01G52050-cb004 = test system: T1, LOC_OS01G52050-cb004
# T1 sequence (whole entry): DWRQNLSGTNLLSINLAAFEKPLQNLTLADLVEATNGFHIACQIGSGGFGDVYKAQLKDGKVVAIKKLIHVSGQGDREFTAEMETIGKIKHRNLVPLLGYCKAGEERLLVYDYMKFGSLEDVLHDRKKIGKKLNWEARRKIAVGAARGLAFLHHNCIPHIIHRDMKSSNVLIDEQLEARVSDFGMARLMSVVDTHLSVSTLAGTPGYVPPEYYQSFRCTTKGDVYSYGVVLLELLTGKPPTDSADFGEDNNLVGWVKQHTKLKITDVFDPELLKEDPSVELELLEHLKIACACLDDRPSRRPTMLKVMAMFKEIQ
# How it was run: as §1
# 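Further: purified Escherichia coli-expressed rice kinase domain construct.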
SMILES,thermal shift delta Tm (LOC_OS01G01410-cb001) [°C],thermal shift delta Tm (LOC_OS01G02750-cb003) [°C],thermal shift delta Tm (LOC_OS01G10900-cb004) [°C],thermal shift delta Tm (LOC_OS01G13800-cb001) [°C],thermal shift delta Tm (LOC_OS01G14860-cb001) [°C],thermal shift delta Tm (LOC_OS01G21960-cb002) [°C],thermal shift delta Tm (LOC_OS01G39600-cb002) [°C],thermal shift delta Tm (LOC_OS01G48390-cb002) [°C],thermal shift delta Tm (LOC_OS01G51400-cb002) [°C],thermal shift delta Tm (LOC_OS01G57100-cb003) [°C],thermal shift delta Tm (LOC_OS01G60330-cb001) [°C],thermal shift delta Tm (LOC_OS01G60700-cb002) [°C],thermal shift delta Tm (LOC_OS01G63280-cb003) [°C],thermal shift delta Tm (LOC_OS01G67340-cb003) [°C],thermal shift delta Tm (LOC_OS01G70970-cb002) [°C],thermal shift delta Tm (LOC_OS02G07810-cb001) [°C],thermal shift delta Tm (LOC_OS02G08530-cb003) [°C],thermal shift delta Tm (LOC_OS02G14120-cb001) [°C],thermal shift delta Tm (LOC_OS02G17970-cb001) [°C],thermal shift delta Tm (LOC_OS01G52050-cb004) [°C]
Cc1ccccc1-n1c(Cn2nc(-c3cccc(O)c3)c3c(N)ncnc32)nc2cccc(C)c2c1=O,0.31,0.33,0.02,-0.2,-0.04,0.03,-0.15,0.39,0.33,1.41,0.24,1.19,0.18,0.86,0.24,1.1,0.86,-1.12,-0.12,–
CC(C)=CC[C@@H](O)C1=CC(=O)c2c(O)ccc(O)c2C1=O [Shikonin],5.01,17.4,9.19,2.82,7.52,1.95,–,5.3,18.6,–,-0.94,3.41,–,-2.36,-5.42,0.63,-0.15,-4.81,3.84,12.1
O=C(O)c1cc(O)c2c(c1)[C@@H]([C@H]1c3cc(C(=O)O)cc(O)c3C(=O)c3c(O[C@@H]4O[C@H](CO)[C@@H](O)[C@H](O)[C@H]4O)cccc31)c1cccc(O[C@@H]3O[C@H](CO)[C@@H](O)[C@H](O)[C@H]3O)c1C2=O [Sennoside B],4.96,27.3,6.66,2.08,4.72,3.52,–,4.78,–,5.41,–,2.73,19.9,–,1.98,0.69,0.42,0.03,3.25,8.22
O=C(Nc1ccc(-c2ccnc(Nc3ccc(N4CCOCC4)cc3)n2)cc1)C1CCCN1 (stereo not given),-0.35,-0.13,0.59,-0.02,1.14,1.5,–,0.45,0.18,0.26,0.51,1.22,0.08,-0.06,0.39,0.59,0.66,3.38,0.54,0.51
CCc1ccc(/C=C2/SC(=S)NC2=O)cc1,1.69,1.03,2.03,0.53,1.38,1.74,–,0.63,0.67,3.2,1.11,2.87,0.27,0.34,1.39,1.4,1.74,1.62,1.54,1.47
Cc1nc2c(-c3cnc(N)nc3)nc(N3CCOCC3)nc2n1C(C)C,0.02,0.81,0.35,0.04,-0.18,0.83,1.29,0.44,0.69,1.43,0.31,1.66,0.78,0.22,–,1.23,1.18,0.05,2.41,–
O=c1ccc2ccc(O)c(O)c2o1 [Daphnetin],0.85,–,0.22,0.62,0.62,1.18,-0.43,0.92,0.41,4.5,1.15,1.06,0.68,0.06,0.05,1.27,1.2,0.72,1.06,0.08
O=C(Nc1nc2cccc(-c3ccc(CN4CCS(=O)(=O)CC4)cc3)n2n1)C1CC1 [Filgotinib (GLPG0634)],0.4,0.46,0.17,0.3,0.5,0.89,-0.06,0.26,0.32,1.32,2.66,0.53,0.12,0.43,0.37,0.52,0.93,2.91,0.47,1.03
O=c1c(O)c(-c2cc(O)c(O)c(O)c2)oc2cc(O)cc(O)c12 [Myricetin],2.93,26.2,1.94,1.96,5.72,5.56,4.45,2.72,2.08,7.25,8.95,-2.19,–,2.79,2.23,2.22,2.57,2.73,5.74,5.01
Cc1ccc(NC(=O)Nc2cc(C(F)(F)F)ccc2F)cc1Nc1ccc2c(c1)NC(=O)/C2=C\c1ccc[nH]1,0,4.91,-0.66,3.11,2.49,4.16,2.94,3.2,–,2.33,1.66,0.91,2.05,1.55,1.83,3.74,-2.7,0.57,1.85,4.68
O=C(NC(NC(=S)Nc1ccc(F)c([N+](=O)[O-])c1)C(Cl)(Cl)Cl)C(c1ccccc1)c1ccccc1 (stereo not given),3.6,9.2,2.57,2.31,3.26,3.31,28.9,3.82,1.04,4.28,8.97,3.48,–,0.17,1.86,3.38,2.71,2.37,3.46,3.03
CC(=O)O/N=C1/C(c2c(O)[nH]c3cc(Br)ccc23)=Nc2ccccc21 [BIO-acetoxime],2.35,-1.15,-2.37,–,6.31,0.48,-0.05,3.95,0.25,-10.7,0.36,-0.6,0.15,-1.03,-1.11,–,2.87,-2.97,–,0.12
Cn1cc(C2=C(c3ccc(Cl)cc3Cl)C(=O)NC2=O)c2ccccc21,4.05,13.7,6.42,1.69,6.48,4.64,18.2,2.99,13.9,6.65,11.5,4.75,15.7,–,7.16,1.24,3.23,12.5,1.77,14.6
